Measured values taken from PubChem BioAssay (NCATS).
Values joined by “and” are separate entries in the source; they are usually repeats but may differ in a detail not shown here. Identical values can stand only once. Records with an inconclusive call do not appear. Where a call stands in place of a potency, no number is given. The source holds several records for some structures; these can differ, active in one and inactive in another. Active and inactive are the calls of the source. Calls come from the whole dose curve; as a rule, active = well fitted curve in the direction sought with a large enough effect; inconclusive = small, poorly fitted or top-dose-only effect, or another doubt; inactive = no such curve, though single readings can be large; an effect the other way counts as inactive or inconclusive.

Experiments:
[1] = Primary qHTS for inhibitors of nuclear receptor binding SET domain protein 2 (NSD2) in an isogenic RCH-ACV NSD2 p.E1099K mutant (9B) (AID 1645876)
[2] = Primary qHTS for inhibitors of nuclear receptor binding SET domain protein 2 (NSD2) in an RCH-ACV wild type WT cells (2C) (AID 1645877); note: potency is the fitted concentration of half-maximal effect
Note: nearly all actives have a fitted effect of over 70% in size.

CC12CC34C=CC(=O)C(C)(CCC(=O)O)C3C(CC1C4)O2 (stereo not given)
Potency [1]: inactive | Potency [2]: inactive

CC1CCC2C(C(=O)O)=CC3CC(C)(C)CC132 (stereo not given)
Potency [1]: inactive | Potency [2]: inactive

NC1CCC(N[C@@H]2C[C@H]2c2ccccc2)CC1 (stereo not given in full)
Potency [1]: inactive | Potency [2]: inactive and 26.3 µM (active)

CC(C)=CC/C=C(/C)[C@H]1CC[C@]2(C)[C@@H]1[C@H](O)CC1[C@@]3(C)CC[C@H](O)C(C)(C)[C@@H]3[C@@H](O[C@@H]3O[C@H](CO)[C@@H](O)[C@H](O)[C@H]3O[C@@H]3O[C@@H](C)[C@H](O)[C@@H](O)[C@H]3O)C[C@]12C (stereo not given in full)
Potency [1]: inactive | Potency [2]: inactive

CCOC(=O)c1ccnc(CNCC(=O)N(CC)CCN(C)C)c1
Potency [1]: inactive | Potency [2]: inactive

CC1(C)C(O)CCC2(C)C1C(O)C=C1COC(=O)C12O (stereo not given)
Potency [1]: inactive | Potency [2]: inactive

Cc1nnc(C(C)C)n1C1CC2CCC(C1)N2CCC(NC(=O)C1CCC(F)(F)CC1)c1ccccc1 (stereo not given)
Potency [1]: inactive | Potency [2]: inactive

CCC(C)/C=C(C)/C=C/C1=CC2=C(Cl)C(=O)C(C)(OC(C)=O)C(=O)C2=CN1CCCC(=O)O (stereo not given)
Potency [1]: inactive | Potency [2]: inactive

CC(/C=C/C1(O)C(C)(C)CC(O)CC1(C)O)OC1OC(CO)C(O)C(O)C1O (stereo not given)
Potency [1]: inactive | Potency [2]: inactive

C=C1CCC2C(OC(=O)C2(O)COC(C)=O)C2C(=C)C(O)CC12 (stereo not given)
Potency [1]: inactive | Potency [2]: inactive

CC(C)[C@@H](C)/C=C/[C@@H](C)[C@H]1CC[C@H]2C3=CC=C4C[C@@H](O)CC[C@]4(C)[C@H]3CC[C@]12C
Potency [1]: inactive | Potency [2]: inactive

C=C1CC[C@H]2[C@@](C)(CCC[C@@]2(C)C(=O)O)[C@@H]1CCC(C)CCO (stereo not given in full)
Potency [1]: inactive | Potency [2]: inactive

CCC(C)/C=C(C)/C=C/C1=CC2=C(Cl)C(=O)C(C)(OC(C)=O)C(=O)C2=CN1C1CCCCN(C(CCC(N)=O)C(=O)O)C1=O (stereo not given)
Potency [1]: inactive | Potency [2]: inactive

CC1(O)CCC2C(C(=O)O)=COC(OC3OC(CO)C(O)C(O)C3OC(=O)/C=C/c3ccc(O)cc3)C21 (stereo not given)
Potency [1]: inactive | Potency [2]: inactive

COc1cc(O[C@@H]2O[C@H](CO)[C@@H](O)[C@H](O)[C@H]2O)c(CCC(=O)OC[C@H]2O[C@@H](Oc3cc(OC)c(C4OC(=O)C(C)(O)C4O)cc3CCC(=O)O)[C@H](O)[C@@H](O)[C@@H]2O)cc1C1OC(=O)C(C)(O)C1O (stereo not given in full)
activity change, negative = viability loss [1]: -2.96% [at 9.23 µM] (inactive) | activity change, negative = cell killing [2]: -6.02% [at 9.23 µM] (inactive)

OC[C@H]1O[C@@H](OCCc2ccc(O)cc2)[C@H](O)[C@@H](O)[C@@H]1O
Potency [1]: inactive | Potency [2]: inactive

N#CCc1ccc(O)cc1O[C@@H]1O[C@H](CO)[C@@H](O)[C@H](O)[C@H]1O
Potency [1]: inactive | Potency [2]: inactive

COC(=O)c1cc(CN2CCN(C(=N)N)CC2)cc(C(=O)N2CCN(C(=O)c3ccc(C(=N)N)cc3)CC2)c1
Potency [1]: inactive | Potency [2]: inactive

CC1=CC(=O)OC(C)(CC(C)(O)C(=O)O)C1 (stereo not given)
Potency [1]: inactive | Potency [2]: inactive

COc1ncc(-c2ccc3c(Nc4cc(Oc5cc(F)cc(F)c5)cc(C(=O)O)c4)c(S(=O)(=O)NC4CC4)cnc3c2)c(OC)n1
Potency [1]: inactive | Potency [2]: inactive

CCC(C)C(=O)O[C@@H]1[C@@H](O)[C@@H](O[C@H]2O[C@H](CO)[C@@H](O)[C@H](O)[C@H]2O)O[C@H](CO)[C@H]1O (stereo not given in full)
Potency [1]: inactive | Potency [2]: inactive

COC(=O)C1=COC(O[C@@H]2O[C@H](CO)[C@@H](O)[C@H](O)[C@H]2O)/C(=C\COC(=O)c2ccc(OC3OC(CO)C(O)C(O)C3O)c(OC)c2)C1CC(=O)OCCc1ccc(O)cc1 (stereo not given in full)
outcome [1]: inactive [at 9.23 µM] | outcome [2]: inactive [at 9.23 µM]

CCC(CCO[C@@H]1O[C@H](CO[C@H]2OC[C@](O)(CO)[C@H]2O)[C@@H](O)[C@H](O)[C@H]1O)C(C)(C)O (stereo not given in full)
Potency [1]: inactive | Potency [2]: inactive

C=C1CCC2C(C)(CO[C@@H]3O[C@H](CO)[C@@H](O)[C@H](O)[C@H]3O)C(O)CCC2(C)C1C(=O)CC1=CCOC1=O (stereo not given in full)
Potency [1]: inactive | Potency [2]: inactive

C=CC1(C)CC(O)C2(CCC3C(C)(C(=O)O)CCCC3(C)C2=O)C1 (stereo not given)
Potency [1]: inactive | Potency [2]: inactive

C=C1C2(CCC(=O)OC2(C)C)CC(OC(=O)/C(C)=C/C)C2(C)C13OC14C(=O)OC(C)(C(=O)C12C(=O)OC4C)C3OC(C)=O (stereo not given)
Potency [1]: inactive | Potency [2]: inactive

COC(=O)CC[C@@H](C)[C@H]1CC[C@H]2[C@@H]3CC(=O)[C@H]4C[C@H](OC(C)=O)CC[C@]4(C)[C@H]3CC[C@]12C
Potency [1]: inactive | Potency [2]: inactive

CC1=CC(=O)C2C(C)(C)CC(O)CC2(C)C1CO (stereo not given)
Potency [1]: inactive | Potency [2]: inactive

C=C1CCC2C(C)(C)CC(=O)CC2(C)C1CCC(C)CCOC(C)=O (stereo not given)
Potency [1]: inactive | Potency [2]: inactive

CC(C)CC(=O)OC[C@H]1O[C@@](COC(=O)CC(C)C)(O[C@H]2O[C@H](CO)[C@@H](O)[C@H](O)[C@H]2O)[C@@H](OC(=O)CC(C)C)[C@@H]1OC(=O)CC(C)C
Potency [1]: inactive | Potency [2]: inactive

C[C@]1(OC(=O)/C=C/c2ccccc2)C[C@H](O)[C@]2(O)C=CO[C@@H](O[C@@H]3O[C@H](CO)[C@@H](O)[C@H](O)[C@H]3O)C12 (stereo not given in full)
Potency [1]: inactive | Potency [2]: inactive

O=C(O)CCc1cc2ccoc2cc1O[C@@H]1O[C@H](CO[C@@H]2OC[C@](O)(CO)[C@H]2O)[C@@H](O)[C@H](O)[C@H]1O
Potency [1]: inactive | Potency [2]: inactive

CO[C@@H]1CC[C@H](OC[C@]2(COC(=O)c3ccc(C)[nH]3)[C@H](OC(C)=O)CC[C@@]3(C)[C@@H]4CC=C(C)[C@@H](C5=C(O)C(=O)OC5O)[C@]4(C)CC[C@@H]32)O[C@H]1C (stereo not given in full)
Potency [1]: inactive | Potency [2]: inactive

CC(=O)c1c(C)cc(O[C@@H]2O[C@H](CO)[C@@H](O)[C@H](O)[C@H]2O)cc1O
Potency [1]: inactive | Potency [2]: inactive

CN1C(=O)c2ccccc2-n2c(nc3ccccc3c2=O)/C1=C/c1ccccc1
Potency [1]: inactive | Potency [2]: inactive

C=CC(C)(C)C1(CC2NC(=O)C3CCCN3C2=O)C(=O)Nc2cc3c(cc21)C=CC(C)(C)O3 (stereo not given)
Potency [1]: inactive | Potency [2]: inactive

Cn1ccnc1CCOC(c1cc2nccc(C(=O)O)c2[nH]1)c1ccccc1Cl (stereo not given)
Potency [1]: inactive | Potency [2]: inactive

Cc1c(N2C(=O)c3ccc(C(=O)O)cc3C2=O)c(=O)n(-c2ccccc2)n1C
Potency [1]: inactive | Potency [2]: inactive

C=C[C@H]1[C@H](O[C@@H]2O[C@H](CO)[C@@H](O)[C@H](O)[C@H]2O)OC=C(C(=O)OC)[C@H]1C[C@@H]1N[C@H](C(=O)O)Cc2c1[nH]c1ccccc21
Potency [1]: inactive | Potency [2]: inactive

COC(=O)[C@H](OC(C)=O)[C@H]1C(C)(C)C(=O)[C@H]2CC3=C4CC(=O)O[C@@H](c5ccoc5)[C@]4(C)CCC3[C@@]1(C)C2=O (stereo not given in full)
Potency [1]: inactive | Potency [2]: inactive

COC1CCCC/C(C)=C/C2C=C(C)C(C)C3C(CC(C)C)NC(=O)C23C(=O)C1 (stereo not given)
Potency [1]: inactive | Potency [2]: inactive

CC(=O)O[C@H](C[C@@H](C)[C@H]1C(=O)[C@H](O)[C@@]2(C)[C@@H]3CCC4C(C)(C)[C@@H](O[C@@H]5OC[C@H](O)[C@H](O)[C@H]5O)CC[C@@]45C[C@@]35CC[C@]12C)[C@@H]1OC1(C)C (stereo not given in full)
Potency [1]: inactive | Potency [2]: inactive

CC(=O)N(O)CCCCCN1C(=O)CCC1=O
Potency [1]: inactive | Potency [2]: inactive

CC1=CC(=O)CC(C)(CO[C@@H]2O[C@H](CO)[C@@H](O)[C@H](O)[C@H]2O)C1(O)/C=C/C(C)=C/C(=O)O (stereo not given in full)
Potency [1]: inactive | Potency [2]: inactive

COc1ccc([C@H]2Cc3cccc(O)c3C(=O)O2)cc1
Potency [1]: inactive | Potency [2]: inactive

COc1cc(C(=O)OC[C@H]2O[C@H](O[C@@]3(CO)O[C@@H](CO)[C@H](O)[C@H]3O)[C@H](O)[C@@H](O)[C@@H]2O)ccc1O
Potency [1]: inactive | Potency [2]: inactive

CCOc1c2c(c(OCC)c3ccccc13)C(=O)N(c1ccc(CC(=O)NS(=O)(=O)c3ccccc3)cc1)C2
Potency [1]: inactive | Potency [2]: inactive

CC1CCC2C(C)(C)C(O)CCC2(C)C12Cc1c(O)cc3c(c1O2)CN(C(CCC(N)=O)C(=O)O)C3=O (stereo not given)
Potency [1]: inactive | Potency [2]: inactive

CC(c1c[nH]c2ccccc12)C(O)C(=O)O (stereo not given)
Potency [1]: inactive | Potency [2]: inactive

C=C/C=C/[C@@H]1OC[C@H](/C=C/C=C/C)[C@H]1O
Potency [1]: inactive | Potency [2]: inactive

CC(=O)NC(CCC(=O)O)C(=O)NCCc1ccc(O)cc1 (stereo not given)
Potency [1]: inactive | Potency [2]: inactive

C[C@@H]1CCC2C(C)(C)[C@H](O)CC[C@]2(C)[C@@]12Cc1c(O)cc3c(c1O2)CN(CCO)C3=O (stereo not given in full)
Potency [1]: inactive | Potency [2]: inactive

CC(C)=CCC[C@](C)(O[C@@H]1O[C@H](CO[C@@H]2OC[C@@H](O)[C@H](O)[C@H]2O)[C@@H](O)[C@H](O)[C@H]1O)[C@H]1CC[C@]2(C)[C@@H]1[C@H](O)C[C@@H]1[C@@]3(C)CC[C@H](O[C@@H]4O[C@H](CO)[C@@H](O)[C@H](O)[C@H]4O[C@@H]4O[C@H](CO)[C@@H](O)[C@H](O)[C@H]4O)C(C)(C)[C@@H]3CC[C@]12C
Potency [1]: inactive | Potency [2]: inactive

C[C@@H]1CC[C@]2(C(=O)O)CC[C@]3(C(=O)O)C(=CCC4[C@@]5(C)CC[C@H](O[C@@H]6O[C@@H](C)[C@H](O[C@@H]7O[C@H](CO)[C@@H](O)[C@H](O)[C@H]7O)[C@@H](O)[C@H]6O)C(C)(C)C5CC[C@]43C)C2[C@H]1C (stereo not given in full)
Potency [1]: inactive | Potency [2]: inactive

C=C1CCC2C(C)(C)C(O)CCC2(C)C1CCC(C)CCOC(=O)CCC(=O)O (stereo not given)
Potency [1]: inactive | Potency [2]: inactive

COc1ccc2c3c1O[C@H]1C[C@@H](O)C=C[C@@]31CCN(C)C2
Potency [1]: inactive | Potency [2]: inactive

C=C1CC/C=C(/CO)C(=O)C[C@@H]2[C@@H]1CC2(C)C
Potency [1]: inactive | Potency [2]: inactive

CCCC(N[C@@H](C)C(=O)N1[C@H](C(=O)O)C[C@@H]2CCCC[C@@H]21)C(=O)OCC (stereo not given in full)
Potency [1]: inactive | Potency [2]: inactive

CC1CC(O)CC(C)(C)C1(O)CCO (stereo not given)
Potency [1]: inactive | Potency [2]: inactive

C=CC1(C)C=C2C(O)CC3C(C)(C(=O)O)CCCC3(C)C2CC1 (stereo not given)
Potency [1]: inactive | Potency [2]: inactive
